Assay results taken from ChEMBL document CHEMBL4296182, “CO-ADD screening of NIH NCI Diversity Set V”.

Tested on: Staphylococcus aureus
Assay: Antibacterial activity against Staphylococcus aureus MRSA ATCC 43300 (CO-ADD:GP_020); MIC in CAMBH media using NBS plates, by Resazurin F(560/590)
Type: functional
Conditions: Concentration 20 uM, ASSAY_TEST Inhibition of Bacterial Growth, detection method Resazurin, Fluorescence (ex560/em590), MEDIA CAMHB, plate type 384well, CORNING #3640, time 18 hr

| SMILES | Inhibition |
| --- | --- |
| NC(=O)C1=CC2C3C=CC2(O)C(=O)OC3O1 (stereo not given) | -0.72% |
| CC12C(=O)N(c3nccs3)C(=O)C1(C)C1CCC2O1 (stereo not given) | 6.57% |
| O=C(O)c1nn(-c2ccccc2-c2nnc(O)nc2O)c(=O)[nH]c1=O | 28.61% |
| Cc1ccc(/N=N/c2ccc(N)cc2C)c(S(N)(=O)=O)c1 | -7.58% |
| CCCN=C(S)Nc1ccccc1 | -20.14% |
| O=C(N(c1ccccc1)c1ccccc1)N(c1ccccc1)c1ccccc1 | 13.33% |
| Clc1[nH]cnc2nccc1-2 | 1.4% |
| COc1ccc(OC)c(NC(=O)c2cc3oc4ccccc4c3cc2O)c1 | 13.76% |
| Cc1nc(Br)c(Br)c(C)c1Br | 1.89% |
| COc1ccc(C(=S)N2CCN(c3ccccc3C)CC2)cc1 | 6.05% |
| Nc1ccc(NC(=O)Nc2ccc(N)cc2)cc1 | -0.09% |
| c1ccc2[nH]c(-c3ccncc3)nc2c1 | 11.19% |
| CCOC(=O)Nc1c(Cl)n(C)c(=O)n(C)c1=O | -8.24% |
| CC(NC(=O)c1ccc(Cl)c(Cl)c1)c1ccc(-c2ccccc2)cc1 (stereo not given) | 12.08% |
| Oc1ccc(Nc2ccc3ccccc3c2)cc1 | -6.35% |
| CCN(CC)C(=O)Cn1ccc(NC(C)=O)nc1=O | -5.08% |
| Cc1ccn(C)c(=N)c1 | 5.26% |
| NC(=O)c1nnsc1-c1ccc(-c2snnc2C(N)=O)cc1 | 15.72% |
| Cc1cc(N2CCOCC2)nc(N2CCOCC2)n1 | 0.14% |
| N#Cc1c(N)nc(N)nc1Nc1ccc(Br)cc1 | 13.29% |
